# Most compounds without a hit are left out; they make up all but 32% or so of the library.
# CYP2C9 inh – blockers of cytochrome P450 2C9 activity – biochemical, luminescence, ADME assay, primary screen | 96,000 tested, 20% active | P11712 | inhibition, % at 5 µM | CYP2C9 Supersomes, luciferin-H conversion;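 active = blocking of liver enzyme CYP2C9 beyond about 50% at 5 µM, limit read from the data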
# Target sequence (P11712 whole entry, looked up): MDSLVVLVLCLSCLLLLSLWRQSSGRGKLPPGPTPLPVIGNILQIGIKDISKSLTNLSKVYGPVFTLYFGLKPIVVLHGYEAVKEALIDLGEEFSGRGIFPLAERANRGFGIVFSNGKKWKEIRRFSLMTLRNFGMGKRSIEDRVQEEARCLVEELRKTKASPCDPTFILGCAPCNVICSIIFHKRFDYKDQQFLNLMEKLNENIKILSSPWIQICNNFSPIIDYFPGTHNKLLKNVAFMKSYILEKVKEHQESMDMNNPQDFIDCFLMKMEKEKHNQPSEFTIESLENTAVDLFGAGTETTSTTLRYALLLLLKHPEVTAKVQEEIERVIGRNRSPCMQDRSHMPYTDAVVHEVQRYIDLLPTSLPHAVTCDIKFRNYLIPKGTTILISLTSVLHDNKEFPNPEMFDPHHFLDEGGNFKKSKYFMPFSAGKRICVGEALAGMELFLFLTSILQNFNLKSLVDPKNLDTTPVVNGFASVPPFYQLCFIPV
# PostGolgi ctrl – growth inhibition of yeast control strain, primary screen, counter-screen for post-Golgi transport modulator project | efflux-deficient yeast background strain, growth absorbance A615, 16 h | inhibition, % at 10 µM | 98,000 tested, 5% active
# CYP2C19 activ – human CYP2C19 activators, primary screen, biochemical, luminescence. Cytochrome P450 2C19 (Homo sapiens), P33261. recombinant CYP2C19, luciferin-H EGE luminescence; active compounds read high; 0 = fully inhibited enzyme, 1 = untreated enzyme. activation factor at 5 µM. 96,000 tested, under 10 active. AID 1025, 2008;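 active = activation factor of at least 2 at 5 µM in the primary screen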;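 note: 0 = wells with 2.5 mM tranylcypromine and 1 = vehicle-only wells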
# PostGolgi yeast – phenotypic screen on post-Golgi transport, primary screen; inhibition, % at 10 µM; 98,000 tested, 0.9% active; AID 739, 2007; post-Golgi transport phenotypic cell assay;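 note: yeast cells grown in 1536-well plates; yeast grown about 18 h at 30C before absorbance read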
# CYP2C9 act – human CYP2C9 activators, primary screen, biochemical, luminescence. recombinant CYP2C9, luciferin-H conversion; active compounds read high; factor 1 = untreated enzyme, 0 = blocked. Cytochrome P450 2C9 (Homo sapiens), P11712. 96,000 tested, 1.4% active. activation factor at 5 µM;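 active = activation factor of 2 or more for CYP2C9 at a 5 µM dose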;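 note: 0 = sulfaphenazole-blocked wells and 1 = vehicle-only wells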
# CYP2C19 inh – blockers of cytochrome P450 2C19 activity – biochemical, luminescence, ADME assay, primary screen; CYP2C19 Supersomes, luciferin-H EGE luminescence, 30 min; inhibition, % at 5 µM; 96,000 tested, 21% active;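 active = CYP2C19 inhibition above a set limit at 5 µM in the primary screen, cut at about 50% in these data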;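 note: plate controls were negative control wells for no effect and 2.5 mM tranylcypromine positive control for full effect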
# * marks the source's active call; other numbers are inactive results; . = no result shown. Cut-off read from the data, not from the text of the source, unless noted: active = inhibition above about 30%; inactive = the rest.
SMILES,CYP2C9 inh,PostGolgi ctrl,CYP2C19 activ,PostGolgi yeast,CYP2C9 act,CYP2C19 inh
Cn1nc(C(F)(F)F)c(C#N)c1N1CCN(c2ccccc2)CC1,71.7*,71.7*,0.3,10.1,0.3,69.4*
O=C(/C=C/c1ccccc1)NC(NC(=S)Nc1cc(Cl)ccc1Cl)C(Cl)(Cl)Cl (centres undefined),86.9*,-0.9,0.7,-8.7,0.1,28.1
COc1cccc(SCc2noc(C(=O)NCC3CCCO3)c2C(=O)O)c1 (centres undefined),.,4.9,.,-6.2,.,.
Cc1ccc(-n2c(SCC(=O)N3CCOCC3)nnc2-c2ccncc2)cc1,12.4,6.3,0.3,0.7,0.9,72.2*
N#Cc1ccccc1NC(=O)c1ccc(-c2ccccc2Cl)o1,-17.2,-2.7,1.1,-6.9,1.2,-6.4
CSc1ccc(C(=S)N2CCN(CCO)CC2)cc1,-5.6,3.7,0.6,-2.7,1.1,39.1
COc1cc(C(=O)Nc2nc3ccccc3[nH]2)cc(OC)c1OC,.,8.3,.,10.7,.,.
N#CCC(=O)N1CCCCCC1,25.8,3.7,0.7,2.4,0.7,30.3
CCOc1ccc(/C(=N\O)C(C)NO)cc1 (centres undefined),1.0,4.8,1,-0.2,1,1.8
CN(C)c1ccc(P(=O)(OCc2ccccc2)C(O)c2cccnc2)cc1 (centres undefined),58.2*,13.8,0.5,-3.0,0.4,48.3
CCOC(=O)c1cc(S(=O)(=O)NC2CCN(C(=O)OCC)CC2)cn1C,56.8*,7.8,0.7,20.2,0.4,31.4
Cc1cccc(C(CC(=O)N2CCCC2)c2ccccc2)c1O (centres undefined),73.4*,20.1,0.2,1.8,0.3,84.0*
O=C(OCc1cc2ccccc2[nH]c1=O)C1CCCO1 (centres undefined),-4.0,7.8,1,0.0,1,2.6
COc1cc(CC(=O)Nc2ccc(S(=O)(=O)Nc3ncccn3)cc2)cc(OC)c1OC,12.3,10.4,1,-4.0,0.9,3.3
O=C(c1ccc(Br)s1)N1CCN(c2ncccn2)CC1,80.4*,-0.2,0,7.8,0.2,97.6*
CC1=CC(=O)OC1Cc1ccncc1 (centres undefined),41.6,2.4,0.8,4.2,0.6,23.5
CC1C/C(=N\NC(=S)NCc2ccccc2)CC(C)(C)C1 (centres undefined),-7.7,7.8,0.7,1.8,1.1,26.1
CC(=O)NC1CC(C)(C)N(OC(C)=O)C(C)(C)C1,-3.1,-1.9,0.8,2.6,1,17.6
Cc1ccccc1C(=O)NC(NCC1CCCO1)C(Cl)(Cl)Cl (centres undefined),9.4,17.4,0.7,-1.6,0.9,34.4
CCCn1c(C(O)c2ccc3c(c2)OCO3)nc2ccccc21 (centres undefined),60.3*,-0.9,0,-0.2,0.4,98.3*
Cc1cccc(NC(=O)c2ccccc2OCC(=O)c2ccccc2)c1,72.6*,30.3*,0.4,-3.9,0.3,57.7*
COc1ccccc1CC(NC(C)=O)C(=O)N1CCN(C(=O)Nc2ccccc2Cl)CC1 (centres undefined),-16.8,6.8,1.1,1.9,1.2,-5.4
CNC(=O)N(C1=NCC(C)S1)c1ccc(F)cc1F (centres undefined),26.3,11.3,0.4,-3.0,0.7,61.5*
Cc1c(C(=O)N2CCc3ccccc3C2)sc2nc(-c3ccccc3)cn12,53.0*,46.9*,0.4,5.0,0.5,58.8*
Cc1nn(CC(=O)Nc2ccc(C(=O)N(C)C)cc2)c(=O)c2ccccc12,-14.9,-3.0,1.2,-5.8,1.1,-24.9
SMILES,CYP2C9 inh,PostGolgi ctrl,CYP2C19 activ,PostGolgi yeast,CYP2C9 act,CYP2C19 inh
O=C(NC1CCS(=O)(=O)C1)C1CCCCN1S(=O)(=O)c1ccc(Cl)cc1 (centres undefined),91.3*,26.8,0.8,-1.5,0.1,20.6
CCc1ccc(OCC(=O)NC(NC(=S)Nc2ccc(C)cc2C)C(Cl)(Cl)Cl)cc1 (centres undefined),56.9*,-1.9,0.5,-5.0,0.4,54.1*
OC1(C2(O)CC(c3ccccc3)ON2)CCCCC1 (centres undefined),10.2,-0.9,0.2,-1.8,0.9,77.0*
O=C1NC(=S)SC1=C1CCCCCC1,19.6,64.2*,0.9,8.0,0.8,13.2
O=C(NCCCN1CCOCC1)C(C(=O)c1ccccc1)n1ccccc1=O (centres undefined),5.6,6.9,1,-7.8,0.9,4.5
S=C1SCN(Cc2ccccn2)CN1Cc1ccco1,12.8,8.1,0.8,-0.8,0.9,19.6

# From PubChem
